The text below walks through data of publication PMC7862700, “An all-to-all approach to the identification of sequence-specific readers for epigenetic DNA modifications on cytosine”.

Holding throughout (test): DAPPL (digital affinity profiling via proximity ligation, sequencing); 10 mM Tris-HCl pH 7.5, 50 mM NaCl, 1 mM DTT, 4% glycerol, room temperature, 30 min; GST-TFs on glutathione beads, 16-mer random dsDNA library, 0.1% formaldehyde crosslink after washing; high values mean tight binding
The target of one test is T1, FEV (Homo sapiens, UniProt Q99581 1-238).
T1 sequence: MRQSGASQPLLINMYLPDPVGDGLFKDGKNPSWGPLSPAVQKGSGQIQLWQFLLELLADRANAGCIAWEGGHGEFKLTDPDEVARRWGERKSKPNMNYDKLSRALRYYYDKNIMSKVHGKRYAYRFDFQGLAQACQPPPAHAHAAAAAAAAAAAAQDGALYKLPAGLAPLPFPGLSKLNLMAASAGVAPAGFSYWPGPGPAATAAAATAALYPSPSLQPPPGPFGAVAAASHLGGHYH
The conditions noted are these: protein: recombinant; tags: N-terminal GST; dsDNA, one strand shown. In a few lines:
(§1)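 After expression in yeast as GST fusions, human transcription factors were bound to glutathione beads, DNA-barcoded and mixed with a tag-only sample. The pools were incubated with 200 nmole of a 16-mer random double-stranded DNA library in Tris/NaCl/DTT/glycerol buffer (30 min, room temperature), washed and crosslinked with 0.1% formaldehyde. Proximity ligation with BsaI/T4 ligase ran for 1 h at 37 °C, before PCR amplification and sequencing on an Illumina NextSeq500. Binding signal is a hexamer's read frequency for a factor divided by its frequency for the tag-only sample.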

In the next test the target is ETV5 (Homo sapiens, UniProt P41161 1-510). Particulars: protein: recombinant; tags: N-terminal GST; dsDNA, one strand shown. An outline of the steps:
as §1

The next test has as its target HSF1 (Homo sapiens, UniProt Q00613 1-529). The conditions noted are these: protein: recombinant; tags: N-terminal GST; chain copies: 3; dsDNA, one strand shown. An outline of the steps:
as §1

In another test the target is T2, SPIC (Homo sapiens, UniProt Q8N5J4 1-248).
T2 sequence: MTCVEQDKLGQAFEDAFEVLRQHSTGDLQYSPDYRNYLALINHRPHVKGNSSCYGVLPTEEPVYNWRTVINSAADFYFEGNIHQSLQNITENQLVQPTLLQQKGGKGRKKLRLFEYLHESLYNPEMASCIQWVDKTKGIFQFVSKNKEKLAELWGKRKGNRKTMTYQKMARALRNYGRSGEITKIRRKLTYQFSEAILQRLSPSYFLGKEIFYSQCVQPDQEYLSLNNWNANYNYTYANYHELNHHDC
Particulars: protein: recombinant; tags: N-terminal GST; dsDNA, one strand shown. An outline of the steps: as §1

For the next test, the target named is ELF4 (Homo sapiens, UniProt Q99607 1-663). The conditions noted are these: protein: recombinant; tags: N-terminal GST; dsDNA, one strand shown. An outline of the steps:
as §1

A further test addresses T3, ELK4 (Homo sapiens, UniProt P28324-2 1-405).
T3 sequence: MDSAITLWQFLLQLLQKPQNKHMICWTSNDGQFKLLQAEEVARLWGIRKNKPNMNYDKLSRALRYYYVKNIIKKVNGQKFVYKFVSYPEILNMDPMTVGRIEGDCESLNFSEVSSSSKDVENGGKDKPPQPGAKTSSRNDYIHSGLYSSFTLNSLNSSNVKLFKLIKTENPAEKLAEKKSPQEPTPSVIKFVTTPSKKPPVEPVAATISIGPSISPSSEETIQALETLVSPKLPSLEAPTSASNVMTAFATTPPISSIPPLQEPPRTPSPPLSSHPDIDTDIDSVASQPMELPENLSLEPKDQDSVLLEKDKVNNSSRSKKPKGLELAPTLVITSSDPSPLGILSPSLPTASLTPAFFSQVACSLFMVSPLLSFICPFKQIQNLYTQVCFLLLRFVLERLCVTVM
Particulars: protein: recombinant; tags: N-terminal GST; dsDNA, one strand shown. An outline of the steps:
as §1

For a further test, the target named is T4, ETV2 (Homo sapiens, UniProt O00321 1-342).
T4 sequence: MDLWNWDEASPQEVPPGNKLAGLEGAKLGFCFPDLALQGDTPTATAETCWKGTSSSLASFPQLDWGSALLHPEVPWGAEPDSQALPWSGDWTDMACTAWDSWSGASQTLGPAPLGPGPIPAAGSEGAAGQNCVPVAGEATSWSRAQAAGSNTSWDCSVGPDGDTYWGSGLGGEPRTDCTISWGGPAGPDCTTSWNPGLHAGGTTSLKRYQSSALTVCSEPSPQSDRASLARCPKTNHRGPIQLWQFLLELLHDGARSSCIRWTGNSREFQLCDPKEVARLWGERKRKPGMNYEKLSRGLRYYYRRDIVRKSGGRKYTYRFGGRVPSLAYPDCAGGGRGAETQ
Particulars: protein: recombinant; tags: N-terminal GST; dsDNA, one strand shown. In a few lines:
as §1

In another test the target is T5, ELF3 (Homo sapiens, UniProt P78545 1-371).
T5 sequence: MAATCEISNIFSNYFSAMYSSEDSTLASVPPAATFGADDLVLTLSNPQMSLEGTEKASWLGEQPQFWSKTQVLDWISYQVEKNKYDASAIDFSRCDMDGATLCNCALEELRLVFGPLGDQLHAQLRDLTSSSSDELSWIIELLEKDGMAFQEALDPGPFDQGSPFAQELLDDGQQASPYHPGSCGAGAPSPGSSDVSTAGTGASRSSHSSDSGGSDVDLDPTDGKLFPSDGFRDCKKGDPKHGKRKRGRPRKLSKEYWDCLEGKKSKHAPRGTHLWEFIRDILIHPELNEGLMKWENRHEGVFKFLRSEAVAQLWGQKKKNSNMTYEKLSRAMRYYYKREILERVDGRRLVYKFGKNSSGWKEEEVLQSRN
Particulars: protein: recombinant; tags: N-terminal GST; dsDNA, one strand shown. In a few lines: as §1

The target in another test is CRX (Homo sapiens, UniProt O43186 1-299). Particulars: protein: recombinant; tags: N-terminal GST; dsDNA, one strand shown. An outline of the steps:
as §1

Another test concerns the target ETV1 (Homo sapiens, UniProt P50549 1-477). The conditions noted are these: protein: recombinant; tags: N-terminal GST; dsDNA, one strand shown. An outline of the steps: as §1
Another test concerns the target T6, ERF (Homo sapiens, UniProt P50548 1-548).
T6 sequence: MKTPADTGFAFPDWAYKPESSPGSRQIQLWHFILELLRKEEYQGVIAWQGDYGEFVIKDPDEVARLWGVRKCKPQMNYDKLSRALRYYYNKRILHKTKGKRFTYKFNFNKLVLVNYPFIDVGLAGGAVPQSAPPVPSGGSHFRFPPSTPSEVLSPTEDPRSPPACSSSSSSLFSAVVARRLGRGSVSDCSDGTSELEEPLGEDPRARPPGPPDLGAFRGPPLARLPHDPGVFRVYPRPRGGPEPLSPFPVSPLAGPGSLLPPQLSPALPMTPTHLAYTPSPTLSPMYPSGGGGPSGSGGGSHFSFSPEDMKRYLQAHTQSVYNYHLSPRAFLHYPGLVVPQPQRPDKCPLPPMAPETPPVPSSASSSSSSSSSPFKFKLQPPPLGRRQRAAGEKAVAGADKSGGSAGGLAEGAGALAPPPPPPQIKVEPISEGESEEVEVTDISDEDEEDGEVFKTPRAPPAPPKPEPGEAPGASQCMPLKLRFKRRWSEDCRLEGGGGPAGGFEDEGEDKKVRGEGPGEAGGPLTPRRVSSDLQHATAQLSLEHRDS
Particulars: protein: recombinant; tags: N-terminal GST; dsDNA, one strand shown. In a few lines:
as §1

For another test, the target named is T7, ETV3L (Homo sapiens, UniProt Q6ZN32 1-361).
T7 sequence: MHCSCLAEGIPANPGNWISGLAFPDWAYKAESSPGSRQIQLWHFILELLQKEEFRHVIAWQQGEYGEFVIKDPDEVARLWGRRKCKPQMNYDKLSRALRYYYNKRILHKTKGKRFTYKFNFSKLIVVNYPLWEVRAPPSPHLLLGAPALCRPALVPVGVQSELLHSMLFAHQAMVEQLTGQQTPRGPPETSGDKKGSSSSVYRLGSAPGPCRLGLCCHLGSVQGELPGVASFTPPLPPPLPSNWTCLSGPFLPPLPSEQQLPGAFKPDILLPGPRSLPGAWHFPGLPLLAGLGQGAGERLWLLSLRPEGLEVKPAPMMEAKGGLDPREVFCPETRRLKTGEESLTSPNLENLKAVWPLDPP
The conditions noted are these: protein: recombinant; tags: N-terminal GST; dsDNA, one strand shown. An outline of the steps: as §1

For the next test, the target named is T8, ETS2 (Homo sapiens, UniProt P15036 1-469).
T8 sequence: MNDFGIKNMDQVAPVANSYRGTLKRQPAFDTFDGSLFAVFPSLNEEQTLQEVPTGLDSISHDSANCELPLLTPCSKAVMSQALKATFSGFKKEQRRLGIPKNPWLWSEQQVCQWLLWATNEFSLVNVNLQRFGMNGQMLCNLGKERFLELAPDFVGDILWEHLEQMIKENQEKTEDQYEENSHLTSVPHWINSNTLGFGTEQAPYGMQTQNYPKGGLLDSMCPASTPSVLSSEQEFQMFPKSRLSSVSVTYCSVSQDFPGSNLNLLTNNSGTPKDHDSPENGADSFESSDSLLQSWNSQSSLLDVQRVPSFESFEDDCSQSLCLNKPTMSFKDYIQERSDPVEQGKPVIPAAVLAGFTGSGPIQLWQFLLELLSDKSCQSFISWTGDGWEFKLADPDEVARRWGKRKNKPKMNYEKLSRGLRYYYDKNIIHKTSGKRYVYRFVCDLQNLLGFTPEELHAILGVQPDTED
Particulars: protein: recombinant; tags: N-terminal GST; dsDNA, one strand shown. An outline of the steps:
as §1

Another test concerns the target T9, SPDEF (Homo sapiens, UniProt O95238 1-335).
T9 sequence: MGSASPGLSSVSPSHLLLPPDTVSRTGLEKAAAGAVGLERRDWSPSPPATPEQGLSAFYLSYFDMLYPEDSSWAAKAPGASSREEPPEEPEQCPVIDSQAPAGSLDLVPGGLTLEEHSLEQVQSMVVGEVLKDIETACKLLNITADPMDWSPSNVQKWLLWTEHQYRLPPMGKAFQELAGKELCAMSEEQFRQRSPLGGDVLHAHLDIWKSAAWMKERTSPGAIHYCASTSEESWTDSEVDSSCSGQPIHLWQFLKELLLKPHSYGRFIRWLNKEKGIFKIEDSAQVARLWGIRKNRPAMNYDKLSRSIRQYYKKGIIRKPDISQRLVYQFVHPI
Particulars: protein: recombinant; tags: N-terminal GST; dsDNA, one strand shown. In a few lines:
as §1

The next test deals with T10, ETV7 (Homo sapiens, UniProt Q9Y603 1-341).
T10 sequence: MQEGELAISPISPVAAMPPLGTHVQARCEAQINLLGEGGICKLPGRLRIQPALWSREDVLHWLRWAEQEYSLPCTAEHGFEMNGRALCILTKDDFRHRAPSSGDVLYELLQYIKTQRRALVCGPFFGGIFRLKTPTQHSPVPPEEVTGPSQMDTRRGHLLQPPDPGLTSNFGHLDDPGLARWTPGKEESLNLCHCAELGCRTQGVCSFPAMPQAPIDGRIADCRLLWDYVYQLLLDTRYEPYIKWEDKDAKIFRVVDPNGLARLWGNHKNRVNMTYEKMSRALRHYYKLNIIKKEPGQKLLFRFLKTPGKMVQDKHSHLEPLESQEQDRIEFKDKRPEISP
Particulars: protein: recombinant; tags: N-terminal GST; dsDNA, one strand shown. An outline of the steps:
as §1

The target in another test is T11, ELF5 (Homo sapiens, UniProt Q9UKW6-2 1-255).
T11 sequence: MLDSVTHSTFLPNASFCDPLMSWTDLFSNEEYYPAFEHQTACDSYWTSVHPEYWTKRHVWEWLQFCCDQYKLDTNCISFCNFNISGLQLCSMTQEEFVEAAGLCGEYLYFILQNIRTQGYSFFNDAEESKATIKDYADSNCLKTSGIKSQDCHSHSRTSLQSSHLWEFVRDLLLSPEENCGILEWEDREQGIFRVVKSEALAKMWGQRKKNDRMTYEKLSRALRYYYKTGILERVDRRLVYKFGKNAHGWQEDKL
The conditions noted are these: protein: recombinant; tags: N-terminal GST; dsDNA, one strand shown. An outline of the steps:
as §1

In the next test the target is T12, ETV3 (Homo sapiens, UniProt P41162-2 1-143).
T12 sequence: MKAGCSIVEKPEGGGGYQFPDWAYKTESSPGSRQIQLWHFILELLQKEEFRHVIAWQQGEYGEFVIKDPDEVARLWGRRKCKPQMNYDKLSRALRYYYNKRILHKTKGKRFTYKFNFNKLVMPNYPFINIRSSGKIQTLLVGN
Particulars: protein: recombinant; tags: N-terminal GST; dsDNA, one strand shown. In a few lines: as §1

In a further test the target is ETV6 (Homo sapiens, UniProt P41212 1-452). The conditions noted are these: protein: recombinant; tags: N-terminal GST; dsDNA, one strand shown. An outline of the steps:
as §1

Chain of ETV6 (P41212 whole entry): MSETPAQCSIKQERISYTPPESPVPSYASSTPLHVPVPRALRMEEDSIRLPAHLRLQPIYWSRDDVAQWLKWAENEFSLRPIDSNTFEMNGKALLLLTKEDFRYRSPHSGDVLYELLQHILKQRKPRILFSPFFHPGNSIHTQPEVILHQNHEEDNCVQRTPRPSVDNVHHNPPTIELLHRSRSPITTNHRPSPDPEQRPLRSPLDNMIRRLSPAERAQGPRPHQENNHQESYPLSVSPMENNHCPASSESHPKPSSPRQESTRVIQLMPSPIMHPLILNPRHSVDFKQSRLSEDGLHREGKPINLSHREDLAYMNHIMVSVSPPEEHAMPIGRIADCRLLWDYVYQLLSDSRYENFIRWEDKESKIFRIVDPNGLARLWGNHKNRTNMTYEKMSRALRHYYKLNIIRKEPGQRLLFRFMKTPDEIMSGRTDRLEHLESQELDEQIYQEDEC
Chain of HSF1 (Q00613 whole entry): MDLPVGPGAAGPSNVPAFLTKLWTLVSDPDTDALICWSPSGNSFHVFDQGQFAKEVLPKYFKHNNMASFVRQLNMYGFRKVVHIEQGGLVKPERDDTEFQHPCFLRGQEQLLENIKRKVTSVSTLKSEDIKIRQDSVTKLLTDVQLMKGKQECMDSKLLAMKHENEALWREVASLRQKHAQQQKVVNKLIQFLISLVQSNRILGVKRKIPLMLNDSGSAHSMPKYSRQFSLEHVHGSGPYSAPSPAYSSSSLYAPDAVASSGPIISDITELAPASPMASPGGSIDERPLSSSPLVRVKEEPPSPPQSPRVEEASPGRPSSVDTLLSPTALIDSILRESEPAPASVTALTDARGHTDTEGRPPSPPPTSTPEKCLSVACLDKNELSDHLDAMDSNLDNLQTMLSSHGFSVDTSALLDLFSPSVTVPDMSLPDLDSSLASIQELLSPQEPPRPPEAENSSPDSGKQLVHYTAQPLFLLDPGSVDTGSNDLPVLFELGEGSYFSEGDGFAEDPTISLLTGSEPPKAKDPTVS
Chain of ETV5 (P41161 whole entry): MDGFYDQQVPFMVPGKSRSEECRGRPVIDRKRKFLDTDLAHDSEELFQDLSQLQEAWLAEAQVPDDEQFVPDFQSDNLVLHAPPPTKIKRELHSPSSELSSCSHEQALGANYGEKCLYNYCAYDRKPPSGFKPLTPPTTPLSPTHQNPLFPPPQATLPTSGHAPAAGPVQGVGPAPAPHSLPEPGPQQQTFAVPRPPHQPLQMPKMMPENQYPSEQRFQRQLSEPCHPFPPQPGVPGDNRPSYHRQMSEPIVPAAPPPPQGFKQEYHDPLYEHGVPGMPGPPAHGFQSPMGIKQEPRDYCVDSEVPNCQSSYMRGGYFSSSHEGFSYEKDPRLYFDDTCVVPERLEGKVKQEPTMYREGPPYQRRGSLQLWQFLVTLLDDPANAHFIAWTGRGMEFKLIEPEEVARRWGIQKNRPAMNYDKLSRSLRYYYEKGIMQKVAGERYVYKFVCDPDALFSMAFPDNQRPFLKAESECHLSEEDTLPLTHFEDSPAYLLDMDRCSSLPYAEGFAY
Chain of ELF4 (Q99607 whole entry): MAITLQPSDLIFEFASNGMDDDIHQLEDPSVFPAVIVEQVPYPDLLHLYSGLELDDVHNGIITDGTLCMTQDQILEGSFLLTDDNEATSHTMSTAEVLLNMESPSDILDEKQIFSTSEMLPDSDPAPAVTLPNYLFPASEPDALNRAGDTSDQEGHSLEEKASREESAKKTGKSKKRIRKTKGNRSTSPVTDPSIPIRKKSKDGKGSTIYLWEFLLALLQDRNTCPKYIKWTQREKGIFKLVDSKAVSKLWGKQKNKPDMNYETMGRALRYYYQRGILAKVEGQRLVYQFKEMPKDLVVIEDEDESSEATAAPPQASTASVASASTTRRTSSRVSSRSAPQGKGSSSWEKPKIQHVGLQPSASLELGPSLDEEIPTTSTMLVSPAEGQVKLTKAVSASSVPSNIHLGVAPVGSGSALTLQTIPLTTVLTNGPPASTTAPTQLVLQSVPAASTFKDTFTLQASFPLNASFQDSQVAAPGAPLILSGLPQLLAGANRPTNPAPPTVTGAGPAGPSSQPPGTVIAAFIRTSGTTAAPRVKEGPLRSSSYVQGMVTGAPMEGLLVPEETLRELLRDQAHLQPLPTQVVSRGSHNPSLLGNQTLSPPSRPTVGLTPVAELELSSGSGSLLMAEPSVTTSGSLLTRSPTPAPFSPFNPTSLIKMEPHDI
Chain of ETV1 (P50549 whole entry): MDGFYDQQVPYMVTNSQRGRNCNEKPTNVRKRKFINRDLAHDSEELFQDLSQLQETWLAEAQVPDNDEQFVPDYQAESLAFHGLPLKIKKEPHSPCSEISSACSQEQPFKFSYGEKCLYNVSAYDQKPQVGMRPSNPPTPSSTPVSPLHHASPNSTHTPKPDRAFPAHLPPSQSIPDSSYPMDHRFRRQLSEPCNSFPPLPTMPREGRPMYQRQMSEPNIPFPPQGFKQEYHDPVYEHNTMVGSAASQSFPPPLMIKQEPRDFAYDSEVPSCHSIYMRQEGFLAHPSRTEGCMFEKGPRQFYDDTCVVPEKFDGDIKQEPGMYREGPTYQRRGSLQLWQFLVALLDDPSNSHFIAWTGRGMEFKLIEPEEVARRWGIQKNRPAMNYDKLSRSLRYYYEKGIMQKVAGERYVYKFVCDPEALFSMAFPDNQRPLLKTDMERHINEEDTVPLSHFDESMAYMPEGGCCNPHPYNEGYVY
Chain of CRX (O43186 whole entry): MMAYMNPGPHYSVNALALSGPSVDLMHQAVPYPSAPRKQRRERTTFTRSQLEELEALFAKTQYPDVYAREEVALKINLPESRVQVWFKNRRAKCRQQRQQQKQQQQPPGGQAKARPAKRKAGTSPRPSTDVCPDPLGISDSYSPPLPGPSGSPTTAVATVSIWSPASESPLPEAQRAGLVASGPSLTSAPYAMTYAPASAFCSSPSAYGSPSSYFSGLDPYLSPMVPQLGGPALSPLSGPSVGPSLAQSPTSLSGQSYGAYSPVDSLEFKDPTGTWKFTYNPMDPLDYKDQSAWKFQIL

Regarding AAAGAC, the binding signal with FEV was 1.06 fold enrichment (6-mer frequency, TF over GST control); with ETV5, 1.05 fold enrichment (6-mer frequency, TF over GST control); with HSF1, 1.11 fold enrichment (6-mer frequency, TF over GST control); with SPIC it was 1.01 fold enrichment (6-mer frequency, TF over GST control); with ELF4, 1.04 fold enrichment (6-mer frequency, TF over GST control); with ELK4 it was 1.04 fold enrichment (6-mer frequency, TF over GST control). The binding signal with ETV2 was 1.03 fold enrichment (6-mer frequency, TF over GST control); in the test with ELF3, 1.01 fold enrichment (6-mer frequency, TF over GST control); in the test with CRX, 1.13 fold enrichment (6-mer frequency, TF over GST control); with ETV1 it was 1.03 fold enrichment (6-mer frequency, TF over GST control); in the test with ERF, 1.08 fold enrichment (6-mer frequency, TF over GST control); in the test with ETV3L it was 1.06 fold enrichment (6-mer frequency, TF over GST control). The binding signal was 1.12 fold enrichment (6-mer frequency, TF over GST control) with ETS2; 1.01 fold enrichment (6-mer frequency, TF over GST control) in the test with SPDEF; 1.03 fold enrichment (6-mer frequency, TF over GST control) with ETV7; 1.03 fold enrichment (6-mer frequency, TF over GST control) in the test with ELF5; 1.01 fold enrichment (6-mer frequency, TF over GST control) in the test with ETV3; 1.16 fold enrichment (6-mer frequency, TF over GST control) with ETV6.
